Experimental findings from PubChem BioAssay (NCATS) are described below.

Test in all cases: qHTS profiling for inhibitors of Plasmodium falciparum proliferation (AID 504749); further: nearly all actives have a fitted effect of over 60% in size
What all share (settings): P. falciparum in erythrocytes, SYBR Green DNA, 72 h; series mostly up to 28.7 µM
In general terms: qHTS replaces the single test concentration by a dilution series.

The subject of test [1] is ATS95. Put shortly:
(§1)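 Readout was DNA-dye fluorescence from lysed cultures, ex 485/em 535 nm. Parasitized red cells had grown 72 h with compound; data scaled between 0.29 uM artemisinin and DMSO wells and corrected using vehicle-only plates.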

Test [2] has as its system C2A. A digest of the protocol:
as §1

Test [3] concerns CP185. Put shortly:
as §1

Test [4] relates to CP192. Put shortly: as §1
For test [5], the system named is CP194. A digest of the protocol:
as §1

Test [6] concerns CP201. Put shortly: as §1
Test [7] has as its system CP211. Put shortly:
as §1

For test [8], the system named is CP215. A digest of the protocol:
as §1

Test [9] deals with CP191. A digest of the protocol: as §1
Test [10] concerns CP203. A digest of the protocol:
as §1

Results filed as inconclusive are left out. The source made the active and inactive calls. The call rests on the fitted dose curve; in most records, active means well fitted inhibition curve with a large enough effect; inconclusive means small, poorly fitted or top-dose-only effect; inactive means flat fitted curve, though single readings scatter.
Potency means the concentration at half of the fitted maximal effect.

As to `C[C@]12C/C(=C/O)C(=O)C[C@@H]1CC[C@@H]1[C@@H]2CC[C@@]2(C)[C@H]1CC[C@]2(C)O`, the Potency result in [1], in [2], in test [3], in [4], in test [5] and in [6] was “inactive” each time. For the same molecule, the Potency entry in test [7] and in [8] was “inactive” throughout.
As for `CC(C)(C)NCC(O)c1cc(Cl)c(N)c(Cl)c1` (stereo unspecified), the Potency result in test [2], in test [6] and in [7] was “inactive” in each case.
`COc1ccc(C(CN(C)C)C2(O)CCCCC2)cc1` (stereo unspecified): the Potency result in test [1], in test [2], in test [3], in [9], in [4] and in test [6] was “inactive” each time. Moreover, the Potency result in test [7] and in test [8] was “inactive” each time.
On to `Clc1ccc(COC(Cn2ccnc2)c2ccc(Cl)cc2Cl)cc1` (stereo unspecified), for which the Potency was 3.98 µM (active) in test [1]; 11.2 µM (active) in test [2]; 8.91 µM (active) in test [3]; 3.16 µM (active) in test [9]; 6.01 µM (active) in [4]; 6.75 µM (active) in test [5]. The Potency was 15.1 µM (active) in [6], 9.53 µM (active) in test [7] and 4.78 µM (active) in test [8].
In the case of `Clc1cccc(N2CCNCC2)c1`, the Potency entry in [1], in test [2], in [3], in test [9], in test [4] and in test [6] was “inactive” in each case. Moreover, the Potency entry in [10] and in test [8] was “inactive” throughout.
Turning to `Fc1ccc(C(OCCN2CCN(CCCc3ccccc3)CC2)c2ccc(F)cc2)cc1`, the Potency in [1] was 7.94 µM (active); in test [2] it was 11.2 µM (active); in test [3], 10 µM (active); in [9] it was 10 µM (active); in [7], 13.5 µM (active).
As for `CC(=O)Nc1cc([As](=O)(O)O)ccc1O`, the Potency result in [1], in [2], in test [3], in [9], in [4] and in test [5] was “inactive” throughout. The Potency entry in test [7] and in test [8] was “inactive” throughout.
As for `C=C(C)[C@H]1Cc2c(ccc3c2O[C@@H]2COc4cc(OC)c(OC)cc4[C@@H]2C3=O)O1`, the Potency entry in test [1], in [2], in test [3], in test [9], in [4] and in [6] was “inactive” each time. Further, the Potency result in test [7] and in test [8] was “inactive” throughout.
For `O=c1[nH]c2ccccc2n1CCCN1CCC(n2c(=O)[nH]c3cc(Cl)ccc32)CC1`, the Potency was 11.2 µM (active) in [2] and 3.98 µM (active) in [9]. Also, in test [6], the Potency result was “inactive”.
For `NP(N)(=O)NC(=O)c1ccc(F)cc1`, the Potency result in test [1], in test [2], in test [9], in test [4], in test [5] and in test [6] was “inactive” in each case. Moreover, the Potency result in [7] and in [8] was “inactive” throughout.
For `CCCN1CCC[C@@H]2Cc3[nH]ncc3C[C@H]21`, the Potency result in test [4], in [5], in test [6], in test [7] and in [8] was “inactive” in each case.
Consider `CC(C)(N)Cc1ccc(Cl)cc1`, for which the Potency result in test [2], in test [3], in test [9], in test [4], in [6] and in [7] was “inactive” in each case. Also, in [8], the Potency entry was “inactive”.
`Oc1ccc(Cl)cc1Cc1ccccc1`: the Potency result in test [2], in test [3], in [6] and in [7] was “inactive” in each case. In addition, the Potency in test [10] was 16.9 µM (active).
In the case of `c1ccc2c(c1)Nc1ccccc1S2`, in [9], the Potency was 7.94 µM (active). Further, the Potency result in test [6] was “inactive”.
Turning to `CN1C[C@H](CNC(=O)OCc2ccccc2)C[C@@H]2c3cccc4c3c(cn4C)C[C@H]21`, the Potency was 11.2 µM (active) in test [1], 8.91 µM (active) in [2], 8.91 µM (active) in test [3] and 9.53 µM (active) in test [7].
As for `CCN(C(C)=O)c1cccc(-c2ccnc3c(C#N)cnn23)c1`, the Potency result in test [1], in test [2], in test [3], in test [9], in test [5] and in test [6] was “inactive” throughout. Further, the Potency result in test [7] and in [8] was “inactive” each time.
On to `C=C1CC[C@@]2(O)[C@H]3Cc4ccc(O)c5c4[C@@]2(CCN3CC2CC2)[C@H]1O5`, for which the Potency result in test [1], in test [2], in test [3], in test [4], in test [5] and in [6] was “inactive” throughout. Further, the Potency entry in test [7] and in test [8] was “inactive” throughout.
`CN1C(=S)CN=C(c2ccccc2)c2cc(Cl)ccc21`: the Potency entry in test [1], in test [2], in test [3], in [9], in test [5] and in test [6] was “inactive” in each case. The Potency entry in test [7] and in test [8] was “inactive” each time.
As for `CC[C@@H](CO)NC(=O)[C@@H]1C=C2c3cccc4[nH]cc(c34)C[C@H]2N(C)C1`, the Potency result in test [1], in [2], in test [3], in test [9], in test [5] and in [6] was “inactive” each time. Further, the Potency result in test [10], in test [7] and in [8] was “inactive” each time.
`CC(C)NCC(O)c1ccccc1Cl` (stereo unspecified): the Potency in test [1] was 11.2 µM (active). The Potency entry in [6] is “inactive”.
